This note sets out measurements from PubChem BioAssay AID686978 (National Center for Advancing Translational Sciences (NCATS), 2013).

In all, about 420,000 compounds went through this assay and about 64,000 (15%) were called active. Another 27% or so got no clear call; they are omitted. The call rests on the fitted dose curve; in most records, active means well fitted inhibition curve with a large enough effect; inconclusive means small, poorly fitted or top-dose-only effect; inactive means flat fitted curve, though single readings scatter. A selection follows. A call without a number means that no potency is given here.
Potency means the concentration at half of the fitted maximal effect.

A short description of the experiment: qHTS for Inhibitors of human tyrosyl-DNA phosphodiesterase 1 (TDP1): qHTS in cells in absence of CPT. Further: nearly all actives have a fitted effect of over 55% in size. The settings on record: DT40 Tdp1-/- hTDP1 cells, no CPT, ATP luminescence, 48 h; activity change, negative = growth inhibition: at 46.2 µM (top of the series). Summed up: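 Stably hTDP1-transfected Tdp1-null chicken DT40 cells were treated with library compounds minus camptothecin and grown for at least 48 hr at 37 °C, after which cellular ATP was quantified by luminescence.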
For orientation: In qHTS, concentration-response curves come from the screen itself.
Consider `CC(=O)Oc1ccccc1C1=NN(C(C)=O)C(c2ccccc2)C1` (centres undefined), for which the Potency result is “inactive”.

Take `O=C1N/C(=C/c2cccs2)C(=O)N1Cc1ccc(F)cc1`: the Potency result was “inactive”.

For the compound `COc1ccc(NC(=O)N(C)C[C@H]2Oc3ccc(NC(=O)C4CC4)cc3C(=O)N([C@H](C)CO)C[C@@H]2C)cc1`, the Potency result was “inactive”.

On to `CC(C)CCn1c(CN(C)Cc2ccccc2)nc2c1c(=O)n(C)c(=O)n2C`, for which the Potency is 6.51 µM (active).

For the compound `O=C(CC1Oc2ccccc2NC1=O)NCc1ccc(F)cc1` (centres undefined), the Potency entry is “inactive”.

As to `Cc1cccc(NC(=O)CSc2nc3c(oc4ccccc43)c(=O)n2-c2ccc(F)cc2)c1`, the Potency entry is “inactive”.

Consider `CCN(CC)C(=O)N1CCN(C(=O)c2ccc(C)cn2)CC1`, for which the Potency entry was “inactive”.

In the case of `C=Cc1ccc(Cn2c(C(=O)OC)cc3sc(C)cc32)cc1`, the Potency entry was “inactive”.

`Cc1cc2c(c(=O)n1Cc1ccco1)C(c1ccccc1)C(C#N)=C(N)O2` (centres undefined): the Potency result was “inactive”.

As for `Cc1ccc(S(=O)(=O)N(C)C2(C)CCS(=O)(=O)C2)cc1` (centres undefined), the Potency result was “inactive”.

Turning to `O=C(O)c1ccc(NC(=O)c2cccs2)cc1`, the Potency entry was “inactive”.

Consider `COCCCn1c(SCC(=O)Nc2oc(C)c3c(C)n[nH]c(=O)c23)nc2sc3c(c2c1=O)CCC3`, for which the Potency result was “inactive”.

On to `Cc1ccc(CN2CCC(n3nccc3NC(=O)CCCc3ccccc3)CC2)o1`, for which the Potency entry was “inactive”.

Consider `Nc1nonc1-n1nnc(C(=O)N/N=C/c2c[nH]c3ccccc23)c1-c1ccccc1`, for which the Potency result was “inactive”.

`COC(=O)Cc1nc2c(N)nc(N)nc2[nH]c1=O`: the Potency result was “inactive”.

Take `CN(C)CCCn1c(SCCN2C(=O)c3ccccc3C2=O)nc2ccccc2c1=O`: the Potency entry was “inactive”.

As for `COc1ccc(OC)c(NC(=O)CC(Cc2ccccc2OC)C(=O)O)c1` (centres undefined), the Potency was 11.2 µM (active).

For the compound `Cc1c(C(=O)NNC(=O)c2ccncc2)oc2ccccc12`, the Potency result is “inactive”.

Turning to `CCn1c(SCC(=O)NC2CC2)nnc1-c1ccccc1OC`, the Potency result was “inactive”.

For `O=C(CCCN1C(=O)/C(=C/c2ccccc2)SC1=S)Nc1ccc(O)cc1`, the Potency result was “inactive”.

Turning to `COc1cc(/C=N/NC(=O)Cc2ccccc2)cc(OC)c1OC`, the Potency result is “inactive”.

For the compound `COc1ccccc1NC(=O)C1CCN(C(=O)c2ccc(C(C)(C)C)cc2)CC1`, the Potency was 16.4 µM (active).

As to `CCC(C)NC(=O)CSC1=Nc2ccccc2C2=NC(CCC(=O)NCc3ccco3)C(=O)N12` (centres undefined), the Potency result was “inactive”.

On to `CCOc1ccc(C(O)Cn2c(=N)n(CCN3CCCCC3)c3ccccc32)cc1` (centres undefined), for which the Potency is 23.1 µM (active).

As to `O=C(O)CCCN1C(=O)C2C3c4ccccc4C(c4ccccc43)[C@@H]2C1=O` (some centres undefined), the Potency entry was “inactive”.

With `COc1ccccc1-n1ccnc1SCC(=O)NC(C)(C)C`, the Potency entry was “inactive”.

Take `COc1ccc(C2CC(c3ccc([N+](=O)[O-])cc3)=NN2C(C)=O)cc1` (centres undefined): the Potency is 14.6 µM (active).

For `CCc1ccc(OCC(O)CN2CCN(CCO)CC2)cc1` (centres undefined), the Potency result is “inactive”.

`O=C1NC(c2ccccc2)CCC1(Cl)Cl` (centres undefined): the Potency result was “inactive”.

Regarding `CC(=O)c1ccc(NC(c2ccc(F)cc2)c2nnc(-c3ccccc3)o2)cc1` (centres undefined), the Potency is 8.2 µM (active).

Regarding `CCC1=Nc2cc(C(=O)NCC(C)c3ccccc3)ccc2Sc2ccc(C)cc21` (centres undefined), the Potency is 23.1 µM (active).

As to `O=C(COc1cc2oc(=O)c3c(c2cc1Cl)CCC3)NCCCN1CCOCC1`, the Potency entry is “inactive”.

As for `CCCNS(=O)(=O)c1ccc(CCC(=O)NCc2cccnc2)cc1`, the Potency result is “inactive”.

For `COc1ccc(F)cc1S(=O)(=O)NCC(c1ccc2c(c1)OCO2)N1CCN(C)CC1` (centres undefined), the Potency entry was “inactive”.

As to `C/C(CC(O)(/C=N/O)c1ccccc1)=N\O` (centres undefined), the Potency entry is “inactive”.

For `O=c1c(-c2ccccc2)coc2c(CN3CCOCC3)c(O)ccc12`, the Potency entry was “inactive”.

On to `COc1cc(OC)cc(C(=O)NC(C(=O)N2CCC2)C(C)C)c1` (centres undefined), for which the Potency result is “inactive”.

With `CCCC(C)C(=O)Nc1ccc(NC(C)=O)cc1` (centres undefined), the Potency entry was “inactive”.

`Cc1ccc(OCc2nnc(NC(=O)OCC(C)C)s2)cc1`: the Potency result is “inactive”.

As for `CNc1nc(-c2ccccc2OC)nc2ccccc12`, the Potency was 7.31 µM (active).

Turning to `O=C(N/N=C/c1cccnc1)c1ccc(NC(=O)c2ccc(F)cc2)cc1`, the Potency entry was “inactive”.

For the compound `COc1ccc(-c2nnc(SC(C)C(=O)NC3CC3)o2)cc1` (centres undefined), the Potency result was “inactive”.

Regarding `O=C(Nc1ncccc1O)c1ccc(S(=O)(=O)N2CCCC2)cc1`, the Potency is 18.4 µM (active).

`Cc1cc(F)ccc1NS(=O)(=O)c1ccc(-n2cccn2)cc1`: the Potency was 16.4 µM (active).

In the case of `N=c1n(Cc2ccc(Cl)cc2)c2ccccc2n1CC(O)c1ccco1` (centres undefined), the Potency is 5.8 µM (active).

Regarding `O=C(/C=C/c1c(F)cccc1Cl)Nc1nn[nH]n1`, the Potency entry is “inactive”.

With `O=C(/C=C/c1ccc(Cl)cc1)NCCCn1ccnc1`, the Potency result is “inactive”.

For `O=C(CN1CCN(c2ccc(O)cc2)CC1)Nc1cc(S(=O)(=O)N2CCOCC2)ccc1Cl`, the Potency is 13 µM (active).

In the case of `COC(=O)c1ccc(NC(=O)c2cc3c(CO)cnc(C)c3oc2=Nc2cccc(C(N)=O)c2)cc1`, the Potency entry was “inactive”.

As for `S=c1[nH]nc(-c2ccccc2)n1/N=C/c1c[nH]c2ccccc12`, the Potency was 6.51 µM (active).

Consider `CN(CC(=O)NC1CCCC1)S(=O)(=O)c1cnc[nH]1`, for which the Potency result was “inactive”.

Consider `Cc1ccc(-c2nnn(CC(=O)N(CCO)C(C(=O)NC(C)(C)C)c3ccncc3)n2)cc1` (centres undefined), for which the Potency entry is “inactive”.

Turning to `CCc1ccc(C(=O)OCC(=O)NCC(F)(F)F)cc1`, the Potency result was “inactive”.

As to `O=C(NCCN1CCN(Cc2ccccc2)CC1)c1cc2c(=O)[nH]c3ccccc3c2s1`, the Potency was 25.9 µM (active).

For the compound `CC(C)(C)NC(=O)C(c1ccco1)N(Cc1ccc2c(c1)OCO2)C(=O)Cn1nnc2ccccc21` (centres undefined), the Potency result is “inactive”.

Regarding `COc1ccc(OC)c(S(=O)(=O)Nc2ccccc2F)c1`, the Potency entry was “inactive”.

With `CCOC(=O)CSc1ncc(-c2cccc(Cl)c2)cn1`, the Potency entry was “inactive”.

For `CC(C)(C)c1ccc(C(=O)NCc2ccco2)cc1`, the Potency entry is “inactive”.

As to `Cc1cccc(C(=O)Nc2ccc(C(=O)/C=C/c3cccs3)cc2)c1`, the Potency was 16.4 µM (active).

Consider `COc1ccc(S(=O)(=O)N2CCN(C)CC2)c(C)c1`, for which the Potency entry is “inactive”.

For `CCOc1ccccc1CNC(=O)c1ccc2c(c1)nc1n2CCC(C)C1` (centres undefined), the Potency result was “inactive”.

For the compound `COCCCNC(=O)Cn1cc(C(=O)C2CC2)c2ccccc21`, the Potency result is “inactive”.

For the compound `COc1ccc(CCNc2nc(-c3ccc(Cl)cc3)cc(C(F)(F)F)n2)cc1OC`, the Potency was 25.9 µM (active).

As to `CC1(C)CCSC(/C=C/c2ccccc2)=N1`, the Potency is 4.61 µM (active).

In the case of `N[C@@H](Cc1ccccc1)C(=O)N1CCOCC1`, the Potency entry is “inactive”.

Turning to `COc1ccc(S(=O)(=O)N2CCC(C(=O)NCCC(=O)NCCc3cccc(F)c3)CC2)cc1`, the Potency result is “inactive”.

For the compound `CCc1ccc(NC(=O)CN2C(=O)CCSc3ccc(S(=O)(=O)N4CCCC4)cc32)cc1`, the Potency result was “inactive”.

Consider `O=C(CSc1nnc(Nc2ccccc2F)s1)NC1CCCC1`, for which the Potency result is “inactive”.

Take `CC(Sc1nnc(-c2cccs2)n1C1CC1)C(=O)NCC1CCCO1` (centres undefined): the Potency entry is “inactive”.

With `O=C(CN1CCN(c2ccc(F)cc2)CC1)Nc1ccccc1`, the Potency entry is “inactive”.

As for `C=CCn1c(SCc2nnc(-c3ccccc3)o2)nnc1C(O)c1ccccc1` (centres undefined), the Potency result was “inactive”.

Turning to `CN1c2ccc(Cl)cc2-c2nc(SCC(=O)Nc3cc(F)ccc3F)ncc2S1(=O)=O`, the Potency is 23.1 µM (active).

In the case of `COc1ccc2c(c1)CCc1cnc(-n3ncc(C(=O)NCCN4CCOCC4)c3C)nc1-2`, the Potency result was “inactive”.

`Cc1ccc(Oc2cnn(-c3ccccc3)c(=O)c2Br)cc1`: the Potency result is “inactive”.

`COc1ccc(CCN2CC(C(=O)OCC(=O)NCc3ccccc3Cl)CC2=O)cc1OC` (centres undefined): the Potency result was “inactive”.

Consider `CC(NC(=O)c1ccco1)c1ccc2c(c1)OCO2` (centres undefined), for which the Potency result was “inactive”.

As to `CCCNC(=O)CCc1c(C)nc2c(c(C)nn2-c2ccccc2)c1C`, the Potency result is “inactive”.

On to `COc1ccc(C2Sc3ccccc3NC3=C2C(=O)c2ccccc23)c(OC)c1OC` (centres undefined), for which the Potency is 1.84 µM (active).

On to `Cc1ccc(CNC(=O)C2CCN(S(=O)(=O)c3ccc4nc5c(c(C(=O)O)c4c3)CC(C)CC5)CC2)cc1` (centres undefined), for which the Potency result is “inactive”.

Turning to `Cc1cc(OCCCC(=O)NCCN2C(=O)S/C(=C\c3cccnc3)C2=O)ccc1Cl`, the Potency was 4.61 µM (active).

With `Cc1ccccc1N1CCN(CC(=O)NCc2ccc(Cl)cc2)CC1`, the Potency result is “inactive”.

For `NC1=NC(c2cc(F)cc(F)c2)n2c(nc3ccccc32)N1` (centres undefined), the Potency entry was “inactive”.

For `CCNC(=O)C1(C)CCCN1C(=O)c1ccc(N(C)C)cc1` (centres undefined), the Potency entry was “inactive”.

As for `CCOc1ccc(C2C(C(=O)NC)=C(C)Nc3nc4ccccc4n32)cc1OC` (centres undefined), the Potency entry is “inactive”.

In the case of `COc1cc(NC(=O)c2nn(-c3ccc(C)cc3)c(=O)c3c2c2ccccc2n3C)cc(OC)c1OC`, the Potency entry was “inactive”.

Take `CC(C)(C)n1nnnc1C(c1ccc(Cl)cc1)N1CCSCC1` (centres undefined): the Potency result is “inactive”.

Take `CC1CCCCC1NC(=O)c1cn(C)c2ccc(S(=O)(=O)N3CCOCC3)cc2c1=O` (centres undefined): the Potency result is “inactive”.

Consider `O=C(COc1ccc2oc3c(c2c1)CCCC3)Nc1ccccn1`, for which the Potency entry is “inactive”.

As to `COCCOC1CCN(C(=O)c2ccc(OC)c(OC3CCN(C(C)C)CC3)c2)CC1`, the Potency entry was “inactive”.

Turning to `COc1ccc(NC(=O)CN(C)S(=O)(=O)c2ccccc2)cc1OC`, the Potency entry is “inactive”.

`CCCCc1c(-c2ccc(Cl)cc2)ncn1CCc1ccccc1OC`: the Potency was 3.26 µM (active).

As for `O=C(O)CCC(=O)Nc1ccc(OCC2CCCO2)cc1` (centres undefined), the Potency result was “inactive”.

For the compound `Cn1c(=O)c2c(nc(SCCNS(=O)(=O)c3ccccc3)n2C)n(C)c1=O`, the Potency result is “inactive”.

Regarding `COc1cc(C(=S)N2CCOCC2)ccc1O`, the Potency result is “inactive”.

`Cc1cccc(NC(=O)C2CCCN(C(=O)Nc3ccc(F)cc3)C2)c1C` (centres undefined): the Potency entry is “inactive”.

In the case of `CCCn1nc(NS(=O)(=O)c2ccc(F)cc2)c2cc3ccccc3nc21`, the Potency result was “inactive”.

Consider `Cc1ccc(NS(=O)(=O)c2ccc3c(c2)NC(=O)CO3)cc1`, for which the Potency result was “inactive”.

Consider `O=C(CSc1nnc(-c2ccncc2)n1C1CCCCC1)Nc1ccccc1`, for which the Potency entry was “inactive”.

In the case of `Cc1ccc(C(=O)OCC(=O)N2CCCCCC2)cc1S(=O)(=O)N1CCOCC1`, the Potency result is “inactive”.

`COc1ccc(C=C2CCC3C(CCCC34OCCO4)C2=O)cc1` (centres undefined): the Potency was 23.1 µM (active).

In the case of `CCN1C(=NCCc2cccnc2)N[C@@H](c2ccccc2)[C@H](C(=O)OC)[C@H]1C`, the Potency entry is “inactive”.

For the compound `O=C1CSC(c2cccc(F)c2)N1c1ccc(O)cc1` (centres undefined), the Potency entry is “inactive”.

Turning to `CCC(C)C(=O)Nc1cc([N+](=O)[O-])ccc1Cl` (centres undefined), the Potency result is “inactive”.

Consider `COc1ccc(/C=C/C(=O)OCC(=O)NCc2cccs2)cc1OC`, for which the Potency entry is “inactive”.
